# Test results published in the supplement of paper PMC6555819.
# Assays:
# Assay in all cases: PBM binding z-score (relative to random genomic background probes); higher = stronger binding; sequences stand for … in GC…GCGATTGACAGCGTAGAATGAAGG
# [1] = system: FXR:RXRa (NR concentration 270 nM, RXRa partner concentration 90 nM)
# Outline: (§1)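 Custom Agilent 4×180K protein-binding microarrays carried double-stranded probes, each with a 34-nt variable region. These regions held direct-repeat seeds, single-nucleotide variants, half-site ablations and random human genomic background sequences. Ligand-free nuclear receptor dimers were incubated on the arrays for 1 h, antibodies against each partner (one per run) detected binding, and scanned fluorescence was regression-normalized. Binding z-scores take the random background probes as reference.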
# [2] = system: LXRa:RXRa (NR concentration 270 nM, RXRa partner concentration 90 nM)
# Outline: as §1
# [3] = system: LXRa homodimer (NR concentration 270 nM)
# Outline: as §1
# [4] = system: LXRb:RXRa (NR concentration 270 nM, RXRa partner concentration 90 nM)
# Outline: as §1
# [5] = system: LXRb homodimer (NR concentration 270 nM)
# Outline: as §1
# [6] = system: PPARa:RXRa (NR concentration 270 nM, RXRa partner concentration 90 nM)
# Outline: as §1
# [7] = system: PPARg:RXRa (NR concentration 180 nM, RXRa partner concentration 90 nM)
# Outline: as §1
# [8] = system: PPARg:RXRa 270nM:90nM, anti-RXR (NR concentration 270 nM, RXRa partner concentration 90 nM)
# Outline: as §1
# [9] = system: PPARg:RXRa 30nM:10nM, anti-RXR (NR concentration 30 nM, RXRa partner concentration 10 nM)
# Outline: as §1
# [10] = system: PPARg:RXRa 90nM:30nM, anti-RXR (NR concentration 90 nM, RXRa partner concentration 30 nM)
# Outline: as §1
# [11] = system: PPARg:RXRa DBDmut IVT, anti-RXR (DBD mutation: RXRa K156A/R161A, NR concentration 270 nM, RXRa partner concentration 90 nM)
# Outline: as §1
# [12] = system: PPARg:RXRa IVT, anti-PPARg (NR concentration 270 nM, RXRa partner concentration 90 nM)
# Outline: as §1
# [13] = system: PPARg DBDmut:RXRa IVT, anti-PPARg (DBD mutation: PPARg1 K132A/R137A, NR concentration 270 nM, RXRa partner concentration 90 nM)
# Outline: as §1
# [14] = system: PPARg DBDmut IVT, anti-PPARg (DBD mutation: PPARg1 K132A/R137A, NR concentration 270 nM)
# Outline: as §1
# [15] = system: PPARg homodimer (NR concentration 180 nM)
# Outline: as §1
# [16] = system: PXR:RXRa (NR concentration 270 nM, RXRa partner concentration 90 nM)
# Outline: as §1
# [17] = system: PXR homodimer (NR concentration 270 nM)
# Outline: as §1
# [18] = system: RARa:RXR (NR concentration 270 nM, RXRa partner concentration 90 nM)
# Outline: as §1
# [19] = system: RARa homodimer (NR concentration 270 nM)
# Outline: as §1
# [20] = system: RARb:RXRa (NR concentration 270 nM, RXRa partner concentration 90 nM)
# Outline: as §1
Sequence,PBM binding z-score [1],PBM binding z-score [2],PBM binding z-score [3],PBM binding z-score [4],PBM binding z-score [5],PBM binding z-score [6],PBM binding z-score [7],PBM binding z-score [8],PBM binding z-score [9],PBM binding z-score [10],PBM binding z-score [11],PBM binding z-score [12],PBM binding z-score [13],PBM binding z-score [14],PBM binding z-score [15],PBM binding z-score [16],PBM binding z-score [17],PBM binding z-score [18],PBM binding z-score [19],PBM binding z-score [20]
CCTACTGGGCCACGAAAGGTCATTAATTCAGTGA,3.16,4.95,4.76,4.24,0.358,4.48,4.47,4.57,1.99,3.83,5.58,5.87,1.7,0.266,3.46,5.12,1.71,5.32,1.1,3.79
AGAACGAGGTTATTAAGATCAGGGAATTGCGGTC,1.44,1.34,-0.0763,1.09,-0.115,2.15,1.26,1.68,0.389,0.958,2.38,2.16,0.246,0.0385,0.237,1.04,0.955,1.08,-0.125,1.32
ATATTTAGGTTATCGGGTCATTCAGTTTGCGCAT,3.46,3.38,3.11,3.44,2.37,4.75,5.55,5.51,3,4.66,6.89,6.64,4.67,4.42,4.15,3.9,8.95,4.06,4.33,2.93
ACTATTAGTTGAGACGAGGGCAACCAATAGGTTG,0.56,0.143,-0.167,0.143,-0.0545,0.282,0.647,0.464,0.235,0.58,0.183,0.992,0.202,0.799,0.0729,1.75,0.385,1.5,0.723,1.09
GCGACTAGGGCAAAGCAGGTTACCATAAGGTTGG,0.0913,0.121,-0.0293,-0.376,-1.03,1.17,1.63,1.77,-0.187,0.722,4.76,4.23,-0.472,-0.903,0.0824,0.293,-0.481,0.775,-1.2,1.1
CACACTAGGTCAAGGTCAAAGTCGGTTTGTGCCA,7.12,6.07,5.26,4.87,2.5,5.71,8.74,7.44,5.6,7.61,7.8,8.02,6.91,5.72,7.79,5.54,4.08,5.87,3.51,5.03
TCTGCTACGTCAACGATGGTCAGCTAATCTGCTA,-0.231,-0.136,-0.622,-0.384,-0.541,-0.191,0.00276,0.525,1.6,1.1,0.824,-0.0517,-0.273,0.303,-1.54,-0.555,-0.856,-0.492,-1.62,-0.0266
CGAACTAGGTCAAGCACAGTGAATCTCCGCACGC,4.1,2.35,0.195,1.67,-0.136,4.74,7.62,6.72,4.49,6.09,8.33,8.4,5.79,3.74,2.82,1.18,-0.61,2.31,0.512,3.98
CCTCAAAGTTCAAGGTAACGTAACAGAAAGCAGC,5.83,5.87,3.49,3.83,1.95,4.85,2.87,3.67,0.99,2.22,0.797,0.928,0.66,0.159,3.58,4.18,2.53,3.49,2.16,5.26
TCTTGTAGATCAGCAGGTTGAGAAAGCTGGCCAA,0.242,0.0309,-0.346,-0.0211,-0.546,0.457,-0.781,1.1,2.58,1.75,1.7,-0.16,-1.19,-1.18,-0.343,0.181,-0.51,0.426,-0.127,-0.0315
CCAGACAGGTGAGAACGTAACTCAGCCTCGATTA,-0.0139,-0.0409,0.178,0.22,-0.463,0.136,0.444,-0.545,-0.231,-0.422,0.85,0.49,0.0295,-0.354,0.692,-0.267,0.209,-0.0422,0.428,0.192
TAGCCTAGGTCAGATAGGGCCAGTATACGCTATA,2.49,0.979,-0.0979,0.697,-0.375,1.59,0.726,0.567,-0.0576,0.283,0.509,1.38,0.269,0.324,0.391,1.37,-0.14,0.802,-0.488,3.05
CCAACTGGGCCATCAGGTCATTGATATCAACGTT,1.54,0.836,0.987,1.56,-0.441,2.73,2.9,3.63,1.38,3.04,5.15,4.92,-0.74,0.0786,1.32,1.59,0.906,1.67,0.182,2.05
AGAATGAGATTATTAAGATCAGGGAATTGCGGTC,-1.55,-0.864,-0.323,-0.702,-0.452,-0.715,0.449,-0.292,-0.0999,-0.261,-0.986,0.00075,0.944,0.0181,-0.475,-0.605,-0.339,-0.5,0.637,-0.639
TCGAGTAGGTTAGGGGCATTCATAATGGCGTCGA,0.0373,0.369,0.0659,0.931,-0.211,1.4,1.06,2.19,1.35,1.98,2.14,1.72,-0.476,-0.145,0.584,0.584,0.233,0.705,0.173,1.07
ATATGAAGGTTAAGGGTCATTCAGGTTGGTTCGC,5.91,5.46,3.32,4.85,1.14,5.8,8.33,7.73,5.9,8,2.29,4.44,1.32,1.46,3.39,5.84,2.27,6.97,1.13,4.19
CTCGAAAGGTCGGTTGAGGTGAGCATACGGATAA,2.86,1.78,-0.014,1.37,-0.173,2.74,0.697,1.33,0.406,0.609,-0.122,1.01,-0.332,-0.0105,0.799,2.9,-0.0982,2.5,0.0392,3.09
ATCTCTAGGAAAAAGTTCAGTGAATCCCGAGGAT,0.0166,0.275,0.466,0.0384,0.735,0.653,1.18,3.25,1.41,2.47,-0.718,-0.0888,0.814,0.266,0.423,0.837,0.888,0.235,1,1.78
TAGCCTTGGTCATTCAGGGGCCAGTATAGAAAGC,-0.269,-0.328,-0.573,0.134,-0.26,0.0582,-0.0299,-0.0721,-0.509,-0.279,-0.687,0.278,-0.367,-0.339,-0.308,0.0515,-0.437,0.596,-0.818,1.44
